# In PubChem BioAssay (NCATS):
# Inconclusive results are not listed. Entries that show only a call come without a potency. Activity calls are given as the source filed them. The call rests on the fitted dose curve; in most records, active means well fitted inhibition curve with a large enough effect; inconclusive means small, poorly fitted or top-dose-only effect; inactive means flat fitted curve, though single readings scatter.
# Assays:
# Assay in all cases: qHTS profiling for inhibitors of Plasmodium falciparum proliferation (AID 504749); further: nearly all actives have a fitted effect of over 60% in size
# Conditions in all cases: P. falciparum in erythrocytes, SYBR Green DNA, 72 h; series mostly up to 28.7 µM
# FAB9 = system: FAB9
# Summary of the method: (§1)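 Three-day growth assay of blood-stage parasites in erythrocytes (0.3% parasitemia, 2.5% hematocrit) at 37 C, 5% CO2, quantified by SYBR Green DNA staining after overnight detergent lysis.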
# GB4 = system: GB4
# Summary of the method: as §1
# HB3 = system: HB3
# Summary of the method: as §1
# ICS = system: ICS
# Summary of the method: as §1
# JCK = system: JCK
# Summary of the method: as §1
# N140 = system: N140
# Summary of the method: as §1
# P94_40 = system: P94_40
# Summary of the method: as §1
# PAD = system: PAD
# Summary of the method: as §1
# PC15 = system: PC15
# Summary of the method: as §1
# P93_24 = system: P93_24
# Summary of the method: as §1
# Potency means the concentration at half of the fitted maximal effect.
SMILES,Potency (FAB9),Potency (GB4),Potency (HB3),Potency (ICS),Potency (JCK),Potency (N140),Potency (P94_40),Potency (PAD),Potency (PC15),Potency (P93_24)
S=C1SCN(Cc2ccccc2)CN1Cc1ccccc1,inactive,inactive,inactive,inactive,inactive,inactive,inactive,inactive,inactive,–
CCC(C)[C@@H](N)C(=O)O (stereo partly drawn),inactive,inactive,inactive,inactive,inactive,inactive,inactive,inactive,inactive,inactive
CC12CCC(C1)C(C)(C)C2=O (stereo not drawn),inactive,inactive,inactive,inactive,inactive,inactive,inactive,inactive,inactive,inactive
C=CCOc1ccc(CC(=O)O)cc1Cl,inactive,inactive,inactive,inactive,inactive,inactive,inactive,inactive,inactive,inactive
N=C(N)c1ccc(/C=C/c2ccc(C(=N)N)cc2O)cc1,1.26 µM (active),0.536 µM (active),11.2 µM (active),1.26 µM (active),inactive,17.8 µM (active),8.91 µM (active),–,12.6 µM (active),–
CCN(CC)C(=O)c1cccnc1,inactive,inactive,inactive,inactive,inactive,inactive,inactive,inactive,inactive,inactive
FC(F)(F)C(F)(F)C(F)(F)C(F)(F)C(F)(F)F,inactive,inactive,inactive,inactive,inactive,inactive,inactive,inactive,inactive,inactive
O=P(O)(O)CP(=O)(O)O,inactive,inactive,inactive,inactive,inactive,inactive,–,inactive,inactive,inactive
CC1=CCC2CC1C2(C)C (stereo not drawn),inactive,inactive,inactive,inactive,inactive,inactive,inactive,inactive,inactive,inactive
CC(C)CCCCCCc1ccc(O)cc1,inactive,inactive,inactive,12.6 µM (active),inactive,inactive,12.6 µM (active),–,inactive,–
NC(=O)C1c2ccccc2CCc2ccccc21,inactive,inactive,inactive,inactive,inactive,–,–,inactive,inactive,–
Cc1nc(NS(=O)(=O)c2ccc(N)cc2)nc(C)c1Br,inactive,inactive,inactive,inactive,inactive,inactive,inactive,inactive,inactive,inactive
OCC(O)CO,inactive,inactive,inactive,inactive,inactive,inactive,inactive,inactive,inactive,inactive
CC(C)O,inactive,inactive,inactive,inactive,inactive,inactive,inactive,inactive,inactive,inactive
Cn1c(=O)c2c(ncn2CCOC(=O)C(C)(C)Oc2ccc(Cl)cc2)n(C)c1=O,inactive,inactive,inactive,inactive,inactive,–,–,–,inactive,–
CC(C)c1nc(N(C)S(C)(=O)=O)nc(-c2ccc(F)cc2)c1/C=C/C(O)CC(O)CC(=O)O (stereo not drawn),inactive,inactive,inactive,inactive,inactive,inactive,inactive,inactive,inactive,inactive
CCCc1nc(C(C)(C)O)c(C(=O)OCc2oc(=O)oc2C)n1Cc1ccc(-c2ccccc2-c2nn[nH]n2)cc1,inactive,inactive,inactive,–,inactive,inactive,inactive,inactive,inactive,inactive
CC(C)(C)CC(C)(C)c1ccc(OCCO)cc1,inactive,inactive,inactive,inactive,inactive,–,inactive,inactive,inactive,inactive
CC1=CC(=C(c2ccc(N)cc2)c2ccc(N)cc2)C=CC1=N,11.2 µM (active),0.536 µM (active),8.91 µM (active),1.26 µM (active),–,2.24 µM (active),1.41 µM (active),2.51 µM (active),11.2 µM (active),2.51 µM (active)
NCCO/C=C/[C@H](N)C(=O)O,inactive,inactive,inactive,inactive,inactive,inactive,inactive,inactive,inactive,inactive
Cc1ncc[nH]1,inactive,inactive,inactive,inactive,inactive,inactive,inactive,inactive,inactive,inactive
CCCOC(=O)c1ccccc1O,inactive,inactive,inactive,inactive,inactive,inactive,inactive,inactive,inactive,inactive
CC(=O)Oc1cc(C(F)(F)F)ccc1C(=O)O,inactive,inactive,inactive,inactive,inactive,inactive,inactive,inactive,inactive,inactive
N[C@@H](Cc1cc(I)c(Oc2ccc(O)c(I)c2)c(I)c1)C(=O)O,inactive,–,inactive,11.2 µM (active),inactive,–,–,–,–,–
O=C(O)c1cc(N=Nc2ccc(O)c(C(=O)O)c2)ccc1O,inactive,inactive,inactive,–,inactive,inactive,inactive,inactive,inactive,inactive
O=C(O)CCC/C=C\C[C@@H]1[C@@H](/C=C/[C@@H](O)COc2cccc(Cl)c2)[C@H](O)C[C@@H]1O,inactive,inactive,inactive,–,inactive,inactive,inactive,inactive,inactive,inactive
COc1ccc2c(=O)c(C)c(-c3ccccc3)oc2c1CN(C)C,inactive,inactive,inactive,–,inactive,–,–,inactive,inactive,–
Cc1cccc(C)c1NC(=O)C1CCCCN1C (stereo not drawn),inactive,–,inactive,inactive,inactive,inactive,inactive,inactive,inactive,inactive
C[C@]12CCC(=O)C[C@@H]1CC[C@@H]1[C@@H]2CC[C@]2(C)C=CC[C@@H]12,inactive,inactive,–,–,inactive,–,inactive,inactive,inactive,inactive
